Screens from PubChem.
ALDH1A1 block = inhibitors of human aldehyde dehydrogenase 1A1; P00352; Purified ALDH1A1, NADH fluorescence, propionaldehyde substrate; Potency, µM (doses to about 75.3 µM), inactives show at the highest dose activity, negative = inhibition, usual class: inhibitors; 220,000 compounds, 7.3% hits; active = well fitted inhibition curve with a large enough effect, not every such curve was filed as active; inconclusive = small, poorly fitted or top-dose-only effect, or another doubt; inactive = no such curve, though single readings can be large or run the other way;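 also: plate controls were no enzyme wells and a reference inhibitor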
PLK1 PBD block = blocks phosphopeptide binding to human PLK1 polo-box domain | P53350 | Plk1 PBD binding of FITC phosphopeptide, fluorescence polarization | Potency, µM, inactives show max response, negative = inhibition, most hits filed as inhibitors | 360,000 compounds, 2.8% hits | AID 720504; also: series mostly up to about 57 µM; nearly all actives have a fitted effect of over 65% in size
Sfp inh = inhibitors of Bacillus subtilis Sfp phosphopantetheinyl transferase; Biochemical Sfp PPTase activity, qHTS; Q9F4F7; 310,000 compounds, 3.5% hits; AID 1490; Potency, µM, without a hit: largest response in the series, negative = inhibition, hits mostly inhibitors;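 also: the enzyme is Sfp with the accession as filed and its product quenches rhodamine fluorescence; 0% = enzyme reaction without inhibitor and -100% = no enzyme wells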
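Reaction rates are the 30-min fluorescence difference (ex 525, em 598 nm) in wells containing 15 nM Sfp, 5 uM rhodamine-CoA and 12.5 uM BHQ-2-YbbR at pH 7.6 with 10 mM MgCl2.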
Gal4-VP16 FLuc = inhibits Gal4-VP16 luciferase reporter, ROR gamma counter-screen; Drosophila S2 Gal4-VP16 UAS-luciferase, luminescence, 20 h; Potency, µM (top dose mostly 53.6 µM), for the others: at the highest dose activity, negative = inhibition, actives largely listed as inhibitors; 310,000 compounds, 3.5% hits; AID 2546;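 also: Gal4-VP16 expression switched on by copper sulfate through the metallothionein promoter; nearly all actives have a fitted effect of over 50% in size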
RORgamma inh = ROR gamma (mouse) transcription inhibition; P51450; Drosophila S2 Gal4-RORgamma UAS-luciferase reporter, 20 h; Potency, µM (series often up to 53.6 µM), for the others: at the highest dose activity change, negative = inhibition, most hits filed as inhibitors; 310,000 compounds, 5.4% hits; also: nearly all actives have a fitted effect of over 60% in size
Target sequence (P51450 whole entry, looked up, the tested form may be a part): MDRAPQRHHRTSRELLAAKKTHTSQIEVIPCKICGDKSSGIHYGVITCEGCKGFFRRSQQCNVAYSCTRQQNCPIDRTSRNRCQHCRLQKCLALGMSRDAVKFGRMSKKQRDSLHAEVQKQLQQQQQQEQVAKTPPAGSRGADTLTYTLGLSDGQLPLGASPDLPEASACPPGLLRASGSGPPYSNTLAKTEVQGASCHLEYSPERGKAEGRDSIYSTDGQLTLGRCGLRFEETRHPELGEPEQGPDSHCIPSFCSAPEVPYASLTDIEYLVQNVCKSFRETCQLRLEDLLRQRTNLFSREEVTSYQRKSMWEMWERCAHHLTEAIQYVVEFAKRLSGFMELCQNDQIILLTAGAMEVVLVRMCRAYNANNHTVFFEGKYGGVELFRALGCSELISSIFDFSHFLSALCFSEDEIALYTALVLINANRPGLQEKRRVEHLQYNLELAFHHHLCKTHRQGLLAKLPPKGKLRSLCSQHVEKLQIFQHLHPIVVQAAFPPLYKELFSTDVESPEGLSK
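Read-out: Photinus luciferase luminescence; inhibitors lower reporter signal. Insect Schneider cells with Gal4-ROR gamma fusion under metallothionein promoter, UAS reporter; 700 uM final copper sulfate induction, 20 hr, ambient temperature.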
An asterisk follows results filed as active; ! = repeats disagree; [ ] = dose if it differs, or a comment. Hits are enriched below; roughly 12% of the tested compounds scored in any of these assays. Unless noted, calls follow the shape of the dose curve; as a rule, active = well fitted curve in the direction sought with a large enough effect; inconclusive = small, poorly fitted or top-dose-only effect, or another doubt; inactive = no such curve, though single readings can be large; an effect the other way counts as inactive or inconclusive. Unless noted, % is scaled to controls: 0 for no effect and ±100 for the full control effect; potency is read from the fitted curve at half-maximal effect.

Results for Cc1ccc(NC(=S)N(Cc2ccccc2)Cc2cccs2)c(C)c1 ?
ALDH1A1 block: 10.0%; PLK1 PBD block: -21.5%; Sfp inh: 4.1%; Gal4-VP16 FLuc: inconclusive; RORgamma inh: 7.08µM*

What do the screens show for `O=C(NCc1ccco1)c1cc2c(s1)CSC2`?
ALDH1A1 block: inconclusive; PLK1 PBD block: 13.4µM*; Sfp inh: -78.0%; Gal4-VP16 FLuc: 6.6%; RORgamma inh: -0.2%

What do the screens show for `O=C(c1ccc2c(=O)n(Cc3ccc(Cl)cc3)c(=S)[nH]c2c1)N1CCOCC1`?
PLK1 PBD block: -8.5%; Sfp inh: 0.4%; Gal4-VP16 FLuc: 7.08µM*; RORgamma inh: 3.98µM*

How did COc1ccc(CC(N)C(=O)NC2C(CO)OC(n3cnc4c(N(C)C)ncnc43)C2O)cc1 (stereo not drawn) do in these assays?
ALDH1A1 block: -3.3%; Sfp inh: 19.8%; Gal4-VP16 FLuc: inconclusive; RORgamma inh: -4.3%

Results for CC(=O)OC[C@@H]1O[C@H](CCO/N=C(\C)CCN2CCCCc3nc(C)c(C)cc32)C=C[C@@H]1OC(C)=O ?
ALDH1A1 block: -4.2%[13.5 µM]; Sfp inh: 4.2%; Gal4-VP16 FLuc: 2.2%[10 µM]; RORgamma inh: -10.8%[10 µM]

Results for Fc1ccc(N2CCN(Cc3cn[nH]c3-c3ccccc3)CC2)cc1 ?
ALDH1A1 block: 14.1µM*; PLK1 PBD block: -0.9%; Sfp inh: -27.4%; Gal4-VP16 FLuc: inconclusive; RORgamma inh: inconclusive

What do the screens show for `Nc1ccc2nc(Cc3ccccc3)[nH]c2c1`?
PLK1 PBD block: 2.1%; Sfp inh: inconclusive; Gal4-VP16 FLuc: -9.9%; RORgamma inh: 8.6%

What do the screens show for `Cc1cc(=O)c2ccccc2[nH]1`?
ALDH1A1 block: 8.8%; PLK1 PBD block: -13.9%; Sfp inh: 10.8%; Gal4-VP16 FLuc: -0.4%; RORgamma inh: 1.5%

How did CCNC(=O)Oc1ccc[nH]c1=O do in these assays?
PLK1 PBD block: inconclusive; Sfp inh: 25.1µM*; Gal4-VP16 FLuc: inconclusive; RORgamma inh: 23.7%

What do the screens show for `S=C(NCCc1ccccc1)Nc1cccc2cnccc12`?
ALDH1A1 block: 20µM*; PLK1 PBD block: inconclusive; Sfp inh: 50.1µM*; Gal4-VP16 FLuc: 4.47µM*; RORgamma inh: 5.01µM*

How did O=C(Nc1sc2c(c1C(=O)NCc1ccco1)CCCC2)c1ccc2c(c1)OCO2 do in these assays?
ALDH1A1 block: inconclusive; PLK1 PBD block: -13.9%; Sfp inh: 44.7µM*; Gal4-VP16 FLuc: 1.9%[0.365 µM]; RORgamma inh: inconclusive

How did CCOc1cc(CNc2ccccc2SC)ccc1O do in these assays?
ALDH1A1 block: inconclusive; Sfp inh: 56.2µM*; Gal4-VP16 FLuc: 2.1%; RORgamma inh: 24.1%

What do the screens show for `CCN(CC)c1ccc(N=Nc2nn(C)c(C)c2[N+](=O)[O-])cc1`?
ALDH1A1 block: -11.5%; PLK1 PBD block: -0.4%; Sfp inh: -13.6%; Gal4-VP16 FLuc: inconclusive; RORgamma inh: 5.01µM*

What do the screens show for `COc1ccc(CSCCNC(=S)Nc2ccccc2)cc1Cl`?
ALDH1A1 block: -17.7%; PLK1 PBD block: 0.8%; Sfp inh: 14.6%; Gal4-VP16 FLuc: inconclusive; RORgamma inh: 4.47µM*

Results for CCn1c(-c2ccc3ncccc3c2)n[nH]c1=S ?
ALDH1A1 block: 11.3%; PLK1 PBD block: -0.6%; Sfp inh: 16.4%; Gal4-VP16 FLuc: inconclusive; RORgamma inh: 11.2µM*

Results for C[C@@H]1CN([C@@H](C)CO)C(=O)c2cc(Br)cnc2O[C@H]1CN(C)C(=O)CN1CCOCC1 ?
PLK1 PBD block: -5.2%

How did CC(=O)c1ccc(NC(=O)CN2CCN(CC(=O)Nc3ccc(C(C)=O)cc3)CC2)cc1 do in these assays?
PLK1 PBD block: -1.8%; Sfp inh: 9.7%; Gal4-VP16 FLuc: 0.8%; RORgamma inh: 0.2%

How did C#CC[N+]1(CC#Cc2ccccc2)CCCC1 do in these assays?
ALDH1A1 block: -4.1%; PLK1 PBD block: -8.6%; Sfp inh: -10.0%; Gal4-VP16 FLuc: -1.1%; RORgamma inh: 3.4%

What do the screens show for `C=C1C(n2cnc3c(=O)[nH]c(N)nc32)C[C@H](O)[C@H]1CO` (stereo partly drawn)?
Sfp inh: 19.1%; Gal4-VP16 FLuc: -4.4%; RORgamma inh: -29.8%

How did COc1ccc(CCNC(=O)/C=C\c2ccccc2)cc1OC do in these assays?
ALDH1A1 block: -6.0%; PLK1 PBD block: -6.3%; Sfp inh: -0.5%; Gal4-VP16 FLuc: -12.1%; RORgamma inh: 25.0%

What do the screens show for `CCOC(=O)c1sc(=S)n(-c2ccccc2OC)c1N`?
ALDH1A1 block: 3.16µM*; PLK1 PBD block: 21.2µM*; Sfp inh: -63.1%; Gal4-VP16 FLuc: 8.0%; RORgamma inh: 14.4%

What do the screens show for `Nc1ccn([C@@H]2O[C@H](C(=O)N[C@H](CO)Cc3ccccc3)[C@@H](O)[C@H]2O)c(=O)n1`?
PLK1 PBD block: -4.7%

Results for CCOC(=O)Cn1c(=O)n(Cc2ccco2)c(=O)c2ccc(C(=O)NC3CCCC3)cc21 ?
ALDH1A1 block: 7.94µM*; PLK1 PBD block: -6.0%; Sfp inh: -18.8%; Gal4-VP16 FLuc: 13.5%; RORgamma inh: -29.4%

What do the screens show for `CCc1c(C2CC2)ncn1Cc1cccc(-c2ccccc2)c1`?
PLK1 PBD block: -3.7%

What do the screens show for `CN1CCc2c(sc3c2C(=O)NC(c2ccc(-c4ccc(Cl)cc4)o2)N3)C1` (stereo not drawn)?
ALDH1A1 block: inconclusive; PLK1 PBD block: 5.8%; Sfp inh: 50.1µM*; Gal4-VP16 FLuc: -4.4%; RORgamma inh: -11.2%

What do the screens show for `CN(C)/C=N/c1nc2ccc3c(c2s1)CCCC3`?
ALDH1A1 block: -12.1%; PLK1 PBD block: -5.8%; Sfp inh: 7.1%; Gal4-VP16 FLuc: -4.9%; RORgamma inh: 10µM*

What do the screens show for `O=C(Nc1nc2ccccc2[nH]1)c1ccc(Cl)cc1`?
PLK1 PBD block: -7.7%; Sfp inh: 29.8%; Gal4-VP16 FLuc: 2.82µM*; RORgamma inh: 12.6µM*

What do the screens show for `COc1ccc(OCc2nnc3n2N=C(c2ccc(OC)cc2)CS3)cc1`?
ALDH1A1 block: inconclusive; PLK1 PBD block: inconclusive; Sfp inh: 11.3%; Gal4-VP16 FLuc: 0.7%; RORgamma inh: -2.9%

How did O=[N+]([O-])c1cccc(/C([O-])=C(/C(=S)Nc2ccccc2)[n+]2ccccc2)c1 do in these assays?
ALDH1A1 block: inconclusive; PLK1 PBD block: -12.6%; Sfp inh: inconclusive; Gal4-VP16 FLuc: inconclusive; RORgamma inh: -29.1%

Results for CC1(C)Cc2c(C#N)c(NC3CCCCC3)nc(-c3ccco3)c2CO1 ?
ALDH1A1 block: inconclusive; Sfp inh: 3.55µM*; Gal4-VP16 FLuc: -3.6%; RORgamma inh: -19.2%

Results for CCc1ccccc1NC(=S)N1CCNC(=O)C1CC(=O)OC (stereo not drawn) ?
ALDH1A1 block: -1.0%; PLK1 PBD block: 21.2µM*; Sfp inh: 9.9%; Gal4-VP16 FLuc: 5.0%; RORgamma inh: -11.8%

How did COc1cccc(-c2cnc(C(O)c3ccc(Cl)c(F)c3)[nH]2)c1 (stereo not drawn) do in these assays?
PLK1 PBD block: 1.5%

What do the screens show for `O=C(NCc1ccco1)C(c1ccco1)N(CCc1ccccc1)C(=O)Cn1nnc2ccccc21` (stereo not drawn)?
ALDH1A1 block: inconclusive; PLK1 PBD block: 3.77µM*; Sfp inh: inconclusive; Gal4-VP16 FLuc: -3.0%; RORgamma inh: 19.0%
